# This is a sample that favours compounds with a hit; in the whole collection about 2.5% have one here.
# MLL AF4-AF9 inh = MLL-AF4/AF9 protein interaction inhibition; AlphaScreen, biotin-AF4 peptide binding to FLAG-AF9; 350,000 compounds, 0.47% hits; inhibition, % at 10 µM;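 active means every replicate reaching a set inhibition limit, whatever the replicate mean, cut at about 25% in these data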
# NSD2 HMT inh = NSD2 (human) methyltransferase inhibition. O96028. inhibition, % at 12.5 µM. AID 743445. NSD2 peptide methylation, AlphaScreen, 120 min. 310,000 compounds, 0.54% hits; in the data active means inhibition above about 50%
# Target sequence (O96028 whole entry, looked up): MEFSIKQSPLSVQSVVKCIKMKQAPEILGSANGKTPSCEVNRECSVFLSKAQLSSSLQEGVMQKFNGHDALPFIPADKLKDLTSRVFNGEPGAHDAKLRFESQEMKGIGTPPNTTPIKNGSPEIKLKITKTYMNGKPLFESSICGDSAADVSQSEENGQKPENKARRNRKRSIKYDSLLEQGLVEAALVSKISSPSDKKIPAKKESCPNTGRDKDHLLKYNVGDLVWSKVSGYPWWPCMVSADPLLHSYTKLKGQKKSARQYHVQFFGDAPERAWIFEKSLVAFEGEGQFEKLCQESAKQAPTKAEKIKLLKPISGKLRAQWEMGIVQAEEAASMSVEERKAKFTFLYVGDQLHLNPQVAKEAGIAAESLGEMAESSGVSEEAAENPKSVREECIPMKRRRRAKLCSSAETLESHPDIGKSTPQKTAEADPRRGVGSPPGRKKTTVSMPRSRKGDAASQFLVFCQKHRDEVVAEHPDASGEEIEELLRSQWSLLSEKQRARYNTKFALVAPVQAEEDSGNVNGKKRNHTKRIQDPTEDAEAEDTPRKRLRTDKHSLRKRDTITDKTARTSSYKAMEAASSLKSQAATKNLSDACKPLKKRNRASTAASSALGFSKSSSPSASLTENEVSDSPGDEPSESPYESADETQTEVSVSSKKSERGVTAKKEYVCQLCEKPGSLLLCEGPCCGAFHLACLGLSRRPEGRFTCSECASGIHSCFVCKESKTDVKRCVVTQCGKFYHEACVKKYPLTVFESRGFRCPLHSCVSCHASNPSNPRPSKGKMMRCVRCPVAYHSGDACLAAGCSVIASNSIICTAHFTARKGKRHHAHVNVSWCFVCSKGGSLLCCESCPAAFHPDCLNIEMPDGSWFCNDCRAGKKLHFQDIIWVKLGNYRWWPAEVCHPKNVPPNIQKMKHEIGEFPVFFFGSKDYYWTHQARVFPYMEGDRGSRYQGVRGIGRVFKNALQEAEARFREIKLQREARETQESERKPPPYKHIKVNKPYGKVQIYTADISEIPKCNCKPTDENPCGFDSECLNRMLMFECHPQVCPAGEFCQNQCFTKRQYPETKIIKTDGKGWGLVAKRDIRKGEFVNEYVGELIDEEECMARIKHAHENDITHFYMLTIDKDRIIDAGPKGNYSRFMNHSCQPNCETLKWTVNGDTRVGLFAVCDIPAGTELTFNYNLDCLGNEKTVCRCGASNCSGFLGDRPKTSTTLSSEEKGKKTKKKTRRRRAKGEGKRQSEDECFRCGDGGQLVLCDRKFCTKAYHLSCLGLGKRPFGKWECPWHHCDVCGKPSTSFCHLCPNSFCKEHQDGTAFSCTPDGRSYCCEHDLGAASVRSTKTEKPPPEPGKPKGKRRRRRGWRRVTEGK
# RAD52 anneal inh = inhibitors of human RAD52 DNA annealing | P43351 | inhibition, % at 18.7 µM | 360,000 compounds, 0.46% hits | AID 651710 | recombinant RAD52 DNA annealing, FRET fluorescence;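 active means every replicate showing at least 50% inhibition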
# Casp6 inh = inhibitors of human caspase-6. P55212. purified caspase-6, Z-VEID-R110 cleavage fluorescence. inhibition, % at 12.5 µM. 350,000 compounds, 0.53% hits;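 active means mean inhibition across replicates at least about 35%, with every replicate also reaching that limit, limit read from the data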
# Ecoli rRNA inh = inhibits bacterial ribosomal RNA function over humanized ribosomes; E. coli WT GFP vs humanized-ribosome RFP mutants, fluorescence, 24 h; stronger effect = lower value; DMSO median 0, no signal -100; GFP signal change (wild-type ribosome), % (no concentration beside the values); 350,000 compounds, 1.6% hits;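 active means significant combined selectivity score with lowered wild-type GFP, culture density cut under 30%, mutant RFP and density less affected; inactive means any of these conditions unmet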
# Hits are given with their value; - = inactive; . = no result shown; ! = not active in a repeat.
SMILES,MLL AF4-AF9 inh,NSD2 HMT inh,RAD52 anneal inh,Casp6 inh,Ecoli rRNA inh
CCc1nc2c(OCc3ccc(C(=O)OC)cc3)cccn2c1N(C)C(=O)c1ccc(C)cc1,-,-,-,39,-
CCN1CCN(C(=O)c2ccc(CS(=O)(=O)Cc3ccccc3Cl)o2)CC1,-,-,-,63.4,-
O=C1NC(=S)S/C1=C\C=C\c1ccc([N+](=O)[O-])o1,-,.,-,96,-
COc1ccc(CN(CC2CCC(C(=O)O)CC2)C(=S)Nc2ccc(C)c(Cl)c2)cc1 (centres undefined),-,-,-,-,-33
O=C(C[C@H]1CC[C@H]2[C@@H](COC[C@@H](O)CN2C(=O)c2ccccc2)O1)N1CCOCC1,-,.,-,-,-
COc1ccc(NS(=O)(=O)c2cc(NC(=O)CCNC(=O)c3ccco3)ccc2OC)cc1,25,-,-,-,-
C[C@H]1CCCCO[C@H](CN(C)S(=O)(=O)c2ccc(Cl)cc2)[C@@H](C)CN([C@@H](C)CO)C(=O)c2cc(NS(=O)(=O)c3cn(C)cn3)ccc2O1,-,.,-,-,-
CN(C[C@@H]1[C@H](c2ccccc2)[C@@H](CO)N1C(=O)C1CC1)C(=O)c1ccccn1,.,.,.,.,-
COc1ccc2c3c([nH]c2c1)[C@@H](CO)N(C(C)=O)CC31CCN(C(=O)CN2CCOCC2)CC1,-,.,-,-,-
COc1cc(/C=C(\CC(=O)O)c2nc3ccccc3s2)ccc1OCC(=O)Nc1ccccc1F,-,-,-,-,-24.7
FC(F)(F)c1ccnc(Sc2n[nH]c(C(F)(F)F)n2)c1,-,-,-,-,-24.8
O=C(CSc1nnnn1-c1ccc(Cl)cc1)N1CCNC1=O,-,-,-,-,-
CCCn1cc(S(=O)(=O)c2ccc(Cl)cc2)c(=O)c2cc(OC)ccc21,-,-,-,-,-28
CC(=O)c1c(COC(=O)c2ccccc2Cl)nc2ccccc2[n+]1[O-],-,-,-,-,-35
O=C(CC(=O)Nc1nc(C23CC4CC(CC(C4)C2)C3)cs1)NCCO,.,-,-,-,-
Nc1ccccc1C(=O)NNc1c2ccccc2nc2ccccc12,.,-,-,-,-19.6
C#CCOCCOCCOCCNc1nc(N2CCN(C(=O)C([C@@H](C)O)n3cc([C@@H](N)CCCCN)nn3)CC2)nc(N2CCN(C(=O)[C@H](CO)n3cc([C@@H](N)C(C)C)nn3)CC2)n1 (some centres undefined),54.4,.,58.2,-,-
C[C@H]1CN(C)C(=O)Cc2cc(N(C)C)ccc2O[C@@H]1CN(C)C,.,.,.,.,-
C[C@@H]1CN([C@@H](C)CO)C(=O)c2cc(C#CC3CCCCC3)cnc2O[C@@H]1CN(C)C(=O)NC1CCCC1,-,.,-,-,-
COc1ccc(S(=O)(=O)N(C)C[C@H]2Oc3c(NC(=O)Nc4ccccc4)cccc3C(=O)N([C@@H](C)CO)C[C@H]2C)cc1,.,.,.,.,-
Cc1ccc(S(=O)(=O)N2C[C@@H]3N[C@H](C2)C3c2ccc(-c3cccc(C#N)c3)cc2)cc1 (some centres undefined),-,.,82!,-,-
C[C@@H]1CN([C@H](C)CO)C(=O)c2cc(NC(=O)CCN3CCOCC3)ccc2O[C@H]1CN(C)C(=O)Nc1ccc2c(c1)OCO2,-,.,-,-,-
COc1ccc([C@H]2CC=CC[C@H](C)Oc3ccccc3C(=O)N(C)[C@H](C)C(=O)N2)c(OC)c1 (mixture of isomers),.,.,.,.,-
C[C@@H]1CN([C@@H](C)CO)C(=O)c2cc(NC(=O)Nc3ccccc3)ccc2O[C@@H]1CN(C)Cc1ccc2c(c1)OCO2,-,.,-,54,-
COc1ccc2cc(CN(Cc3cccs3)Cc3nnnn3Cc3ccccc3)c(=O)[nH]c2c1,.,-,.,.,.
SMILES,MLL AF4-AF9 inh,NSD2 HMT inh,RAD52 anneal inh,Casp6 inh,Ecoli rRNA inh
CCCn1cc(S(=O)(=O)c2ccc(C)cc2)c(=O)c2cc(OC)ccc21,-,-,-,-,-
O=[N+]([O-])c1cc2ccccc2c(O)c1O,-,-,-,41,.
COc1ccccc1C(=O)Nc1ccc2c(c1)C(=O)N(C)C[C@H](OC)[C@H](C)CN(C(C)=O)[C@H](C)CO2,-,.,-,-,-
O=C1N[C@H](Cc2ccccc2)COCc2cn(nn2)CC[C@@H]1Cc1cccc(Cl)c1,.,.,.,.,-
COc1ccc(Nc2c([N+](=O)[O-])ccc3c2=NC2(CCCCC2)N=3)cc1,34,-,-,-,-
CCCCCC(=O)NNC(=S)NC(=O)c1ccccc1[N+](=O)[O-],-,-,-,-,-32
Brc1ccc(-n2cnc(-c3ccccc3)c2)cc1,-,-,-,-,-15

# From PubChem BioAssay
